According to ChEMBL document CHEMBL1961873, “Compounds: GSK PKIS; Assays: Nanosyn kinase panel” (2012):

Columns and labels:
[1] = target: Tyrosine-protein kinase Fyn (Homo sapiens) (UniProt P06241); details: at 1 µM
[2] = target: Tyrosine-protein kinase HCK (Homo sapiens) (UniProt P08631); details: at 0.1 µM
[3] = target: Tyrosine-protein kinase HCK (Homo sapiens) (UniProt P08631); details: at 1 µM
[4] = target: Insulin-like growth factor 1 receptor (Homo sapiens) (UniProt P08069); details: at 0.1 µM
Insulin-like growth factor 1 receptor (Homo sapiens), sequence (P08069 31-736 limits assumed): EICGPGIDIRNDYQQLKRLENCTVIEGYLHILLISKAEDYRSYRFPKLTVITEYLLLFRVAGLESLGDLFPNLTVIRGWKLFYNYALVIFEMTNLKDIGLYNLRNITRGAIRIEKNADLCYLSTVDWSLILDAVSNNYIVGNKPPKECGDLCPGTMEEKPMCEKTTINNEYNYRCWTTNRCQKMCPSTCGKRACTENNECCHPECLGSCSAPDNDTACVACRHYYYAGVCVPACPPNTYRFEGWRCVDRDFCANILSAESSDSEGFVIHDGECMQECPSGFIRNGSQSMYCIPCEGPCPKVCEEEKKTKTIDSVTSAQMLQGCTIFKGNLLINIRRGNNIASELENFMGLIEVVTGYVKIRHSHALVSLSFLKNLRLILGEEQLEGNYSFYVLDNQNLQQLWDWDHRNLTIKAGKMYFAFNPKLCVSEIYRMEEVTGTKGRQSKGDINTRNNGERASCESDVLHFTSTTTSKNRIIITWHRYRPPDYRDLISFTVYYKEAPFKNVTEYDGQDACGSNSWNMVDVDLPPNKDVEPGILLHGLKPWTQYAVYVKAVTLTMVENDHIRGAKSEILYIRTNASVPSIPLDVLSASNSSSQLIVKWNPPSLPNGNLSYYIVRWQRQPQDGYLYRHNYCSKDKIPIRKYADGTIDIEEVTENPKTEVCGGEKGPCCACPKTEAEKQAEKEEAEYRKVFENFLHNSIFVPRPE
Insulin-like growth factor 1 receptor (Homo sapiens), sequence (P08069 741-1367 limits assumed): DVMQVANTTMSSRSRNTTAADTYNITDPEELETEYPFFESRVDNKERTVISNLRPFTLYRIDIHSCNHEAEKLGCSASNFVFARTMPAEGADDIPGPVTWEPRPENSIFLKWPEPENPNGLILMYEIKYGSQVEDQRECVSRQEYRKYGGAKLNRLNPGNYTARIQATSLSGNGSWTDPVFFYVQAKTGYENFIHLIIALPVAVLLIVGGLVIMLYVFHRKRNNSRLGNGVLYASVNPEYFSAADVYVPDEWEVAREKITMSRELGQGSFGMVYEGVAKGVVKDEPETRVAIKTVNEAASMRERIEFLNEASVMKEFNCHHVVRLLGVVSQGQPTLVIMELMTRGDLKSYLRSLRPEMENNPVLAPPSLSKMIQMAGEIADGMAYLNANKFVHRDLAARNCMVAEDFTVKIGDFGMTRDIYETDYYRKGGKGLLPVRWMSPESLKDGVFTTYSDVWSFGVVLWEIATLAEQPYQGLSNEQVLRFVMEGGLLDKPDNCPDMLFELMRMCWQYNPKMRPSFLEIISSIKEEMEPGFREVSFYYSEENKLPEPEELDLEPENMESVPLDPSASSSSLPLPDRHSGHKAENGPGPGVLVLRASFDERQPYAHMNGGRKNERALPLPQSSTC

[5] = target: Insulin-like growth factor 1 receptor (Homo sapiens) (UniProt P08069); details: at 1 µM
[6] = target: Insulin receptor (Homo sapiens) (UniProt P06213); details: at 0.1 µM
[7] = target: Insulin receptor (Homo sapiens) (UniProt P06213); details: at 1 µM
[8] = target: Insulin receptor-related protein (Homo sapiens) (UniProt P14616); details: at 0.1 µM
Insulin receptor-related protein (Homo sapiens), sequence (P14616 27-742 limits assumed): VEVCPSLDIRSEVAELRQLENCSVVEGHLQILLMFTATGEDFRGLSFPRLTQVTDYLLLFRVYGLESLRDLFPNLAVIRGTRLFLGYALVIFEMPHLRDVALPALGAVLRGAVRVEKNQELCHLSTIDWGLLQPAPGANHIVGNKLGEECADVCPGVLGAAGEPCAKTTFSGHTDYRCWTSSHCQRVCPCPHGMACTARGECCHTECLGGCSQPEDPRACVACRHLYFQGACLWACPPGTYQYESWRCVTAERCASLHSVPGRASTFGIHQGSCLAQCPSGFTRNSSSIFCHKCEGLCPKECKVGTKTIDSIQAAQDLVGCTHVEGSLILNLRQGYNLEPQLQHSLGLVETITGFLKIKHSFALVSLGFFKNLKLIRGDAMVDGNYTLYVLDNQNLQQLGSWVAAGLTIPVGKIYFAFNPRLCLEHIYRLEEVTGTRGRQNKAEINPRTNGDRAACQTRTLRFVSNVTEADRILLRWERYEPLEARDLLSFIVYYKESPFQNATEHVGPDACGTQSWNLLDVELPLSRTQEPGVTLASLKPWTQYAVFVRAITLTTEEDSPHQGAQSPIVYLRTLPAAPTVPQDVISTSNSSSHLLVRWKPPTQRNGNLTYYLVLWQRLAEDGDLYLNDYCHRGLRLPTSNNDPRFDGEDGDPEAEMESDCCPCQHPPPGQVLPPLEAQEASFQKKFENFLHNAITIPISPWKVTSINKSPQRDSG
Insulin receptor-related protein (Homo sapiens), sequence (P14616 747-1297 limits assumed): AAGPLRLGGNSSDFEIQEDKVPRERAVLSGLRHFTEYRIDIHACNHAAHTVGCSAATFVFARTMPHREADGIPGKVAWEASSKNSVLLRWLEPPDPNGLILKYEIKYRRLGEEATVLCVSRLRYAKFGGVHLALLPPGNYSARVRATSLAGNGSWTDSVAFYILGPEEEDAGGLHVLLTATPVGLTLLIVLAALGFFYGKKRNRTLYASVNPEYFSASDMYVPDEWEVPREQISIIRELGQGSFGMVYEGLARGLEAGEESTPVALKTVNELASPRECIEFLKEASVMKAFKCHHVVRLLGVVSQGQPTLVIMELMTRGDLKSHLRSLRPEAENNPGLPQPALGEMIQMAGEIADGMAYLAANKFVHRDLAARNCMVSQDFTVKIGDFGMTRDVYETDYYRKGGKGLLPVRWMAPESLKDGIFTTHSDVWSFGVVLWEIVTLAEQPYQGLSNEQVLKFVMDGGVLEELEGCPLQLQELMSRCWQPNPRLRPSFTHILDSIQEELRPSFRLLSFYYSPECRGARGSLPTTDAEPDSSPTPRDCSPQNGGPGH

[9] = target: Insulin receptor-related protein (Homo sapiens) (UniProt P14616); details: at 1 µM
[10] = target: T1, Tyrosine-protein kinase ITK/TSK (Homo sapiens) (UniProt Q08881); details: at 0.1 µM
T1 sequence (whole entry): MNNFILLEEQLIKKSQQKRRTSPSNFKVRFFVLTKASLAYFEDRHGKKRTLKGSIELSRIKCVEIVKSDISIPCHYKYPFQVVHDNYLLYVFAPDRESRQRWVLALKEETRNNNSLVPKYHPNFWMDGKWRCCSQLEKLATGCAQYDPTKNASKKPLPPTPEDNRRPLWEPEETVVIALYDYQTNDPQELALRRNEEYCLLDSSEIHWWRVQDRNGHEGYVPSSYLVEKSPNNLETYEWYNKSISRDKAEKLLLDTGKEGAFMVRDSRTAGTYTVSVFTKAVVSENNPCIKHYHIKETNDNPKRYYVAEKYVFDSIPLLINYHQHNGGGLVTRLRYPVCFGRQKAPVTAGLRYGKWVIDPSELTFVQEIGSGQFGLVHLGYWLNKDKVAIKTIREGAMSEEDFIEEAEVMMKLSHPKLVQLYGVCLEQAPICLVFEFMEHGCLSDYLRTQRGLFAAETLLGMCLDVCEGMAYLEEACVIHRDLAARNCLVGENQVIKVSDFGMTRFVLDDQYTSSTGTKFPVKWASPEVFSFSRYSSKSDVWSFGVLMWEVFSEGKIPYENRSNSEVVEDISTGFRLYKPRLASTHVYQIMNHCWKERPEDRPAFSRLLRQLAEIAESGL

[11] = target: T1, Tyrosine-protein kinase ITK/TSK (Homo sapiens); details: at 1 µM
[12] = target: Tyrosine-protein kinase JAK1 (Homo sapiens) (UniProt P23458); details: at 0.1 µM
[13] = target: Tyrosine-protein kinase JAK1 (Homo sapiens) (UniProt P23458); details: at 1 µM
[14] = target: Tyrosine-protein kinase JAK2 (Homo sapiens) (UniProt O60674); details: at 0.1 µM
Tyrosine-protein kinase JAK2 (Homo sapiens), sequence (O60674 whole entry): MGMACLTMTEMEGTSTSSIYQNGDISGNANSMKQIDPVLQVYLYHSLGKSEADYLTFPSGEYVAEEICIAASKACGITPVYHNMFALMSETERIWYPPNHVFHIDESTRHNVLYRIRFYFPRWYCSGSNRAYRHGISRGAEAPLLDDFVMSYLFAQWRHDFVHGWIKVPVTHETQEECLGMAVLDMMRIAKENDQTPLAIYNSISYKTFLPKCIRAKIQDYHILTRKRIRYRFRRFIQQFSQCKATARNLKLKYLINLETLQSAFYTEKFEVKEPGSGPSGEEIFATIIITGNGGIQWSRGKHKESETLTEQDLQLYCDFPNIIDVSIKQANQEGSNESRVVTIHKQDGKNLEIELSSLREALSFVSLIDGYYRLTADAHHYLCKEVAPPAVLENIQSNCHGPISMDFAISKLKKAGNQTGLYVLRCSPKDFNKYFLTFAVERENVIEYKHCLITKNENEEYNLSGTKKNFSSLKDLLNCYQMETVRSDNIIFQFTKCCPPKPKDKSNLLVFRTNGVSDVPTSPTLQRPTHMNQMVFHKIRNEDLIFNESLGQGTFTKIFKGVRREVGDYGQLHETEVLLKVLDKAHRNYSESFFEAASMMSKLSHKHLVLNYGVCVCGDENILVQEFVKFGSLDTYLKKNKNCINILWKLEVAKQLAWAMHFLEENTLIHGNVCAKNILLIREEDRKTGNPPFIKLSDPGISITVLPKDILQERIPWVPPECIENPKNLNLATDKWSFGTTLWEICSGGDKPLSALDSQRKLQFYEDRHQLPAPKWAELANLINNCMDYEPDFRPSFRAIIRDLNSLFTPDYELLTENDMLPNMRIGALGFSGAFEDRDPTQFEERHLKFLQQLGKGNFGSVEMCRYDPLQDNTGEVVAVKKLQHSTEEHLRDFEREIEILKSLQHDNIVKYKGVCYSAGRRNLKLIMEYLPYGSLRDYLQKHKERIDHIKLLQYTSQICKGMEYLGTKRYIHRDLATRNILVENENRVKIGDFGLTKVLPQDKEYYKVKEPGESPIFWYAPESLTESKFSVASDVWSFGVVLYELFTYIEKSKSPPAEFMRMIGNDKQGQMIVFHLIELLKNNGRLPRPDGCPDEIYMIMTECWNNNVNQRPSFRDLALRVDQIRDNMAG

[15] = target: Tyrosine-protein kinase JAK2 (Homo sapiens) (UniProt O60674); details: at 1 µM
[16] = target: T2, Tyrosine-protein kinase JAK3 (Homo sapiens) (UniProt P52333); details: at 0.1 µM
T2 sequence (whole entry): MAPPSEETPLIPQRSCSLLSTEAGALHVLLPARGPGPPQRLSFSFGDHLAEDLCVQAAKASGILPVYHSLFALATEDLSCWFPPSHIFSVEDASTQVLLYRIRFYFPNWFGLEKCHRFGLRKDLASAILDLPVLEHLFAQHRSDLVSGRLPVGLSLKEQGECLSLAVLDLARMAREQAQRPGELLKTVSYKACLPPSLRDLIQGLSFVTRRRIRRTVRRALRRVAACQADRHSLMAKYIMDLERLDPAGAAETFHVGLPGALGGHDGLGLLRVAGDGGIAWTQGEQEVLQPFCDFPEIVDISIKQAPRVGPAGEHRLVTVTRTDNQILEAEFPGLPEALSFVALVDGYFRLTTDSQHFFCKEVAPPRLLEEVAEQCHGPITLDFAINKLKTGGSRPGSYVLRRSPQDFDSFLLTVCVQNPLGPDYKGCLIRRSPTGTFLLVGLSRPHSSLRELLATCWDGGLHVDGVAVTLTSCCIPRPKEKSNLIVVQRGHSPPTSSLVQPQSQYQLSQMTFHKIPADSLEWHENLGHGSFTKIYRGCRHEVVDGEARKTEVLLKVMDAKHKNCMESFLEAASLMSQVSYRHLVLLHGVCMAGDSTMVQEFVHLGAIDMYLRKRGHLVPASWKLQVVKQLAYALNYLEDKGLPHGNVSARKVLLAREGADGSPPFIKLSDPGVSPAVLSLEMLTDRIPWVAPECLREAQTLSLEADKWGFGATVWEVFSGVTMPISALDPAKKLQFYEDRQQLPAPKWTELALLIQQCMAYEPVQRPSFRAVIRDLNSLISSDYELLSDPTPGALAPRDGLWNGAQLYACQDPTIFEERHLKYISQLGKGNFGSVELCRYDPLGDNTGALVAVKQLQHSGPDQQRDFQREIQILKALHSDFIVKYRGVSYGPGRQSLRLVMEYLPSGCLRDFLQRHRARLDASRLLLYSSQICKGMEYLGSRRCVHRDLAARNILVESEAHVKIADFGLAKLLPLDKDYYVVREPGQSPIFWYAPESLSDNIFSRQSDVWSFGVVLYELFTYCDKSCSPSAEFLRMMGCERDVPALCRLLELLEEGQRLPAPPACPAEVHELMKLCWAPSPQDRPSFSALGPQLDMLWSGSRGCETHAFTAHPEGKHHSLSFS

[17] = target: T2, Tyrosine-protein kinase JAK3 (Homo sapiens); details: at 1 µM
[18] = target: Vascular endothelial growth factor receptor 2 (Homo sapiens) (UniProt P35968); details: at 0.1 µM
[19] = target: Vascular endothelial growth factor receptor 2 (Homo sapiens) (UniProt P35968); details: at 1 µM
[20] = target: Mast/stem cell growth factor receptor Kit (Homo sapiens) (UniProt P10721); details: at 0.1 µM;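 further: values are mean inhibition of KIT, from the GSK PKIS dataset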
Mast/stem cell growth factor receptor Kit (Homo sapiens), sequence (P10721 whole entry): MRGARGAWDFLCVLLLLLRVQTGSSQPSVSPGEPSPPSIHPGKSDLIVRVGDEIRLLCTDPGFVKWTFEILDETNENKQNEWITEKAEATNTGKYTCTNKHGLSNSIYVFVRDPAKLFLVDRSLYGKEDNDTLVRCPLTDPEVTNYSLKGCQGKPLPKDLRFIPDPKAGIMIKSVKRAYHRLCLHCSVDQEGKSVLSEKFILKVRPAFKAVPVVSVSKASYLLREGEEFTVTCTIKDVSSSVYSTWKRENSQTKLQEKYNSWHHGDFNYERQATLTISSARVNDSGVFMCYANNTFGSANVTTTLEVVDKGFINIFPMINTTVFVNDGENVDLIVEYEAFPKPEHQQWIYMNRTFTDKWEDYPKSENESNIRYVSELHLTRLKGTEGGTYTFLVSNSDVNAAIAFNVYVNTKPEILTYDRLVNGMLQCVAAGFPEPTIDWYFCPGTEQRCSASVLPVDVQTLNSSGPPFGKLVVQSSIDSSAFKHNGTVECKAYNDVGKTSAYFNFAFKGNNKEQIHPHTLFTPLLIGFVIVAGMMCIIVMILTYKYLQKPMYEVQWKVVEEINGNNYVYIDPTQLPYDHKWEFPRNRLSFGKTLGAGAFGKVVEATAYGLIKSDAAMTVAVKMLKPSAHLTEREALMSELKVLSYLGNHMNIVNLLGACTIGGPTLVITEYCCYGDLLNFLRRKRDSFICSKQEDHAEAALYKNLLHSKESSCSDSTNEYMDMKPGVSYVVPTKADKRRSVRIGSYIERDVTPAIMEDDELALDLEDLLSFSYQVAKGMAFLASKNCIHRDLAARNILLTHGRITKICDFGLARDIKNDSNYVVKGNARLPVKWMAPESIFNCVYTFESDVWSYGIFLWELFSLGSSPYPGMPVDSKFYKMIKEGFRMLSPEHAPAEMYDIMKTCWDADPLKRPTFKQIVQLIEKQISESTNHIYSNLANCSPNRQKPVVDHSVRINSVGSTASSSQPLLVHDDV

| Compound | inhibition [1] | inhibition [2] | inhibition [3] | inhibition [4] | inhibition [5] | inhibition [6] | inhibition [7] | inhibition [8] | inhibition [9] | inhibition [10] | inhibition [11] | inhibition [12] | inhibition [13] | inhibition [14] | inhibition [15] | inhibition [16] | inhibition [17] | inhibition [18] | inhibition [19] | inhibition [20] |
| --- | --- | --- | --- | --- | --- | --- | --- | --- | --- | --- | --- | --- | --- | --- | --- | --- | --- | --- | --- | --- |
| COc1cc2c(cc1Nc1nc(Nc3ccsc3C(N)=O)c3cc[nH]c3n1)N(C(=O)CN(C)C)CCC2(C)C | 1.15% | 6.46% | 12.9% | 98.1% | 97.1% | 98.7% | 98% | 98% | 97.9% | 1.74% | 3.88% | 4.13% | 2.78% | 0.97% | 0.03% | 0.41% | 1.42% | 8.34% | 14.1% | 18.8% |
| CN1CCC(n2cnc(-c3ccc(F)cc3)c2-c2ccnc(Nc3ccccc3)n2)CC1 | 8.11% | 4.85% | 11.1% | 1.01% | 1.68% | 1.5% | 0.39% | 0.31% | 2.49% | 0.83% | 1.68% | 1.51% | 8.4% | 0.27% | 0.26% | -0.54% | 1.46% | 4.35% | 12.4% | 2.33% |
| CS(=O)(=O)CCNCc1coc(-c2ccc3ncnc(Nc4ccc(OCc5ccccc5)cc4)c3c2)c1 | 12.2% | 4.78% | 9.64% | 0.62% | 2.16% | 3.09% | 2.56% | -0.04% | 3.03% | 0.65% | 1.57% | -1.63% | 0.69% | 1.12% | 1.93% | -1.53% | 0.54% | 4.63% | 7.45% | -0.21% |
| Nc1nc(-c2cccc(Cl)c2)c(-c2ccc3ncccc3n2)s1 | 5.51% | 3.98% | 9.71% | 3.52% | 2.56% | 6.92% | 7.08% | 1.7% | 4.52% | 1.66% | 1.36% | 2.71% | 14.3% | 0.64% | 0.69% | -2.58% | -0.69% | 33.1% | 67.4% | 5.86% |
| CCn1cc(-c2ccnc3[nH]ccc23)c(-c2cccc(NC(=O)Nc3ccc(OCc4ccccc4)cc3)c2)n1 | 1.64% | 0.36% | 2.34% | -3.42% | 0.41% | 2.08% | 3.81% | -1.45% | -1.26% | -0.92% | -0.24% | 1.9% | 1.7% | -0.01% | -1.69% | -1.38% | -0.25% | 0.29% | 7.33% | -2.3% |
| Nc1nc(-c2ccc(F)cc2)c(-c2ccc3ncccc3n2)s1 | 12.4% | 5.89% | 17.5% | 4.9% | 24.4% | 6.61% | 43.3% | 2.47% | 1.87% | 2.58% | 2.71% | 2.95% | 6.76% | 2.05% | 4.07% | -0.98% | 1.8% | 33.2% | 71.1% | 3.28% |
| N#Cc1c(NC(=O)CN2CCOCC2)sc2c1CCCC2 | 8.48% | 2.96% | 8.43% | 4.81% | 5.33% | 13.2% | 8.64% | 3.54% | 3.5% | 1.1% | 3.52% | 2.38% | 9.38% | 2.3% | 3.35% | -0.09% | 1.28% | 4.13% | 6.56% | 6.21% |
| Fc1cccc(COc2ccc(Nc3ncnc4sc(-c5ccco5)cc34)cc2Cl)c1 | 4.89% | 4.32% | 6.64% | 0.23% | 0.87% | 1.94% | 2.78% | 2.1% | 2.84% | 0.55% | 3.14% | 0.17% | 3.56% | 1.34% | 1.22% | -3.93% | -1.55% | 3.37% | 10.4% | 6.1% |
| COc1ccc2c(-c3ccnc(Nc4cccc(OC(F)(F)F)c4)n3)cnn2n1 | 7.69% | 5.89% | 11.3% | 3.31% | 5.36% | 4.34% | 8.18% | 4.74% | 3.42% | 1.46% | 2.38% | 4.66% | 13% | 1.65% | 10.9% | -0.93% | 2.75% | 6.22% | 14.8% | 10.7% |
| Cc1ccc2c(-c3ccnc(Nc4ccccc4)n3)c(-c3ccc(F)cc3)nn2n1 | 68.9% | 11.9% | 43.9% | 1.92% | 5.18% | 1.31% | 7.57% | 4.42% | 2.61% | 1.54% | 2.3% | 3.23% | -5.84% | 1.55% | 2.93% | -0.48% | 2.61% | 21% | 64% | 23.8% |
| CCc1nn2ncccc2c1-c1ccnc(NC2CC2)n1 | 5.07% | 5.27% | 5.74% | 1.94% | 2% | 2.33% | 4.74% | 2.32% | 1.77% | 1.28% | 1.59% | 1.35% | 0.58% | 0.9% | 1.59% | -2.87% | -0.27% | 3.91% | 5.8% | 3.6% |
